Test results from PubChem BioAssay (NCI).
This is part of a sample that, as a whole, favours compounds with a hit. Of some 83,000 tested, about 20% had one in any assay.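 96-well plates, one dose, 48 hours. Percent growth reported; active if below 10.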 Active and inactive are the calls of the source.

Experiments:
Assay in all cases: NCI-60 one-dose screen, 48 h (100 = growth as untreated, 0 = no growth, -100 = all killed)
Conditions in all cases: 10 µM unless noted
[1] = test system: DU-145 prostate
[2] = test system: K-562 leukemia
[3] = test system: MALME-3M melanoma
[4] = test system: MDA-MB-231 breast
[5] = test system: RXF 393 renal
[6] = test system: SF-268 CNS
[7] = test system: SF-295 CNS
[8] = test system: SF-539 CNS
[9] = test system: UACC-257 melanoma
[10] = test system: M14 melanoma

Measured: growth

COc1cc2c(c(OC)c1OC)C(=O)CC(c1cccc(NC(=O)c3cc(NC(=O)[C@H](C)N)ccc3Cl)c1)O2 (stereo not given in full)
inactive: [1] 36% | [3] 45.5% | [4] 52.5% | [5] 32.1% | [6] 50.5% | [7] 110% | [8] 44.3% | [9] 62.9% | [10] 44.3%
active: [2] 9.72%

Cn1cc(-c2cc3nc(-c4cn(C)c5ncc(Br)cc45)cc(N)n3n2)c2cc(Cl)ccc21
active: [1] -58.3% | [2] -29.2% | [3] -91.9% | [4] -85.5% | [5] -64.4% | [7] -72.5% | [8] -96.9% | [9] -82.7% | [10] -86.8%
inactive: [6] 20.1%

COc1cc(C2CC(c3cc(OC)c(OC)c(OC)c3)=NN2C(C)=O)ccc1OCc1ccccc1 (stereo not given)
inactive: [1] 40.4% | [2] 18.6% | [3] 43.1% | [4] 64% | [5] 31.4% | [6] 47.8% | [7] 24.6% | [8] 51.7% | [9] 48.8% | [10] 36.9%

COc1cc2oc(-c3cccc(C(=O)Nc4ccc(Cl)cc4)c3)cc(=O)c2c(OCCNC(=O)[C@H](CCC(=O)OC(C)(C)C)NC(=O)OC(C)(C)C)c1OC
inactive: [1] 108% | [2] 81.5% | [3] 106% | [4] 85.4% | [5] 84.3% | [6] 81.8% | [7] 94.5% | [8] 87.8% | [9] 107% | [10] 106%

COc1ccc2[nH]c(=O)c(CSc3nccc(-c4ccc(OC)c(OC)c4)n3)cc2c1
active: [3] -2.09% | [4] 6.47% | [5] -13.7% | [7] -30.4%
inactive: [1] 37.4% | [2] 11.4% | [6] 28% | [8] 24.7% | [9] 38.9% | [10] 47.8%

COc1ccc(C2=NN(c3ccccc3)C(c3ccc(OC)c(OCc4ccccc4)c3)C2)cc1OC (stereo not given)
inactive: [1] 105% | [2] 95% | [3] 92.6% | [4] 100% | [5] 98.1% | [6] 96.5% | [7] 107% | [8] 99.9% | [9] 103% | [10] 104%

Cn1cc(-c2cc(N)n3nc(-c4c[nH]c5ccccc45)cc3n2)c2cccnc21
active: [2] 6.08% | [3] -27.3% | [4] -9.34% | [7] -4.84% | [8] -81.5% | [10] -48.1%
inactive: [1] 38.2% | [5] 29.6% | [6] 81.6% | [9] 92.3%

O=C(c1ccc(OCCN2CCOCC2)cc1)C1[C@H](c2ccc(Cl)cc2)[C@@H](c2ccccc2)NC12C(=O)Nc1ccc(Br)cc12 (stereo not given in full)
active: [2] 1.09% | [5] -1.59%
inactive: [1] 41.6% | [3] 56.3% | [4] 18.2% | [6] 39.6% | [7] 21.8% | [8] 35% | [9] 39.7% | [10] 23.8%

CCOC(=O)/C=C/c1cccc2c1C(=O)NC(C)(c1cc3cc(Cl)ccc3oc1=O)N2 (stereo not given)
active: [5] -1.81%
inactive: [1] 37.7% | [2] 19% | [3] 32.7% | [4] 32.1% | [6] 45.5% | [7] 19.3% | [8] 38.5% | [9] 44.3% | [10] 22.3%

N/C(=N\c1nc2ccccc2s1)NC(=O)Nc1ccccc1Br
inactive: [2] 11.5% | [9] 54.8%
active: [1] -40.7% | [3] -12.5% | [4] -50.3% | [5] 0.178% | [6] 1.62% | [7] -31.4% | [8] -75.6% | [10] 2.92%

COc1ccc2[nH]cc(-c3nc(N)nnc3-c3cn(C)c4ncccc34)c2c1
inactive: [1] 83.9% | [2] 21.6% | [3] 37.6% | [4] 43.4% | [5] 81.5% | [6] 75.8% | [7] 39.9% | [8] 50.2% | [9] 72.9% | [10] 33.2%

C=CC(=O)Nc1ccc(C)c(Oc2ccc(Cl)cc2)c1
inactive: [1] 68.6% | [2] 53.2% | [3] 73.8% | [4] 44.1% | [5] 38.5% | [6] 57.1% | [7] 58% | [8] 30.2% | [9] 66.6% | [10] 72.3%

O=C(/C=C/Nc1ccc(Cl)cc1)c1ccc2c(c1)Nc1ccccc1S2
inactive: [1] 33.5% | [2] 49.2% | [3] 50.7% | [4] 26.8% | [5] 14.5% | [6] 42.3% | [7] 23.4% | [9] 74.5% | [10] 49.5%
active: [8] 8%

C=C1CC[C@@H]2[C@]3(C)COC(c4ccco4)O[C@@H]3CC[C@@]2(C)[C@@H]1C/C=C1/C(=O)OCC1OC(C)=O (stereo not given in full)
active: [2] 3.97% | [3] -60.3% | [8] -47.3%
inactive: [1] 48.8% | [4] 48.8% | [5] 27.5% | [6] 67.8% | [7] 59.5% | [9] 58.7% | [10] 19%

C=CC[N+](C)(C)CCn1c2ccccc2c2nc3cc(C)c(C)cc3nc21
inactive: [1] 105% | [2] 75.7% | [3] 57.1% | [4] 105% | [5] 89.2% | [6] 56.1% | [7] 99.6% | [8] 56.8% | [9] 86% | [10] 96.2%

COc1cc2oc(-c3cccc(C(=O)Nc4cccc([N+](=O)[O-])c4)c3)cc(=O)c2c(OC)c1OC
active: [5] -13.4% | [6] -3.57% | [7] -0.211% | [8] 3.56%
inactive: [1] 29.5% | [2] 69.2% | [3] 11.4% | [4] 11.5% | [9] 31.7% | [10] 58.2%

COc1c(F)ccc(C(=O)Nc2ccc3nc(NC(=O)C4CCCN(S(=O)(=O)c5cccc(Br)c5)C4)sc3c2)c1F (stereo not given)
inactive: [1] 91.4% | [2] 60.2% | [3] 99.4% | [4] 90.7% | [6] 69.7% | [7] 84.5% | [8] 74.5% | [9] 92.4% | [10] 87.2%
active: [5] -3.33%

CN1C(=O)/C(=C/c2ccc(C(=O)Nc3ncc(Cc4ccc(Cl)cc4Cl)s3)cc2)SC1=S
inactive: [1] 30.7% | [2] 24.3% | [3] 23.1% | [4] 43.6% | [5] 30.9% | [6] 47% | [7] 10.8% | [8] 36.9% | [9] 33.1% | [10] 11.6%

CC(=O)Nc1ccc(C(=O)NC(=S)Nc2ccc(S(N)(=O)=O)cc2)cc1
inactive: [1] 105% | [2] 86.6% | [3] 89.9% | [4] 99.3% | [5] 93.2% | [6] 97.1% | [7] 102% | [8] 90.7% | [9] 95.2% | [10] 93.6%

O=C(Cn1nc(-c2ccccc2)ccc1=O)N/N=C/c1ccc(N2CCOCC2)cc1
inactive: [1] 101% | [2] 88.9% | [3] 90.1% | [4] 104% | [5] 111% | [6] 98.2% | [7] 88.8% | [8] 90.5% | [9] 99.2% | [10] 102%

N/N=C(\N)c1c(N)nc(=S)[nH]c1-c1ccc(Cl)cc1Cl
inactive: [1] 120% | [2] 105% | [3] 92.3% | [4] 94.9% | [5] 115% | [6] 108% | [7] 94.5% | [8] 94.6% | [9] 108% | [10] 107%

COc1ccc(-c2nc3cc(C)ccc3n2CC(=O)N=Nc2c(O)[nH]c3ccc(Cl)cc23)cc1
active: [2] 4.54% | [3] -56.9% | [4] -43.8% | [5] -63.2% | [7] -67.5% | [8] -52.7% | [9] -31.2% | [10] -44.6%
inactive: [1] 15% | [6] 21.6%

Cc1cccc(-c2nc(Nc3cccc(S(N)(=O)=O)c3)c3ccccc3n2)c1
inactive: [1] 57.3% | [2] 10.2% | [3] 75% | [5] 29.2% | [6] 46.2% | [7] 20.2% | [9] 87% | [10] 54%
active: [4] -13.6% | [8] -9.93%

CCN(CC)c1ccnc(CNCCSC(c2ccccc2)(c2ccccc2)c2ccc(OC)cc2)c1
active: [1] -25.3% | [2] -23.6% | [3] -92.5% | [4] -45.5% | [5] -26% | [6] 4.54% | [7] -93.7% | [8] -95.8% | [9] -45.3% | [10] -74.7%
